This passage reports Potency and activation results from PubChem BioAssay (Tox21).

Inconclusive results are not listed. Where a call stands in place of a potency, no number is given. A number with no mark means an inactive call. Calls of active or inactive are those of the source. Calls come from the whole dose curve; as a rule, active = well fitted activation curve with a large enough effect in the repeat runs; inconclusive = weak or mixed curves; inactive = no such curve, though single readings can be large or run the other way. Non-standard residues stand in square brackets, D forms with d. Residues, ends and D or L forms follow the SMILES beside them. *: point of attachment. Sta = CC(C)C[C@H](N)[C@@H](O)CC(=O)O; Isovaleryl = CC(C)CC(=O)*

Nuclear receptor subfamily 1 group I member 3 (Homo sapiens), sequence (Q14994 whole entry, looked up): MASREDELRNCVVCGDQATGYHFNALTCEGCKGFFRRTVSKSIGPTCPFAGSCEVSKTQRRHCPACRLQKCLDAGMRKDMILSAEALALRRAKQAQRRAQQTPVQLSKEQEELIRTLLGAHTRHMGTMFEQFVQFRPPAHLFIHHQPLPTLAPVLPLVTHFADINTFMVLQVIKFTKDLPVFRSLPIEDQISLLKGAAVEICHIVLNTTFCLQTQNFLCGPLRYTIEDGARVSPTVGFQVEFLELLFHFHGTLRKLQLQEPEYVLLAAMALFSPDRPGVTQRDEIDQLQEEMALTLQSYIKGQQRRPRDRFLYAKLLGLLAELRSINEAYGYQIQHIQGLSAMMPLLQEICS

This assay has as its target Nuclear receptor subfamily 1 group I member 3 (Homo sapiens) (UniProt Q14994). The experiment in a line: qHTS assay to identify small molecule agonists of the constitutive androstane receptor (CAR) signaling pathway (AID 1224839).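 Note: HepG2 cells stably carrying human CAR and a CYP2B6 luciferase reporter; nearly all actives have a fitted effect of over 15% in size.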 To be noted: HepG2 hCAR CYP2B6-luciferase, agonist mode, 24 h; series mostly up to 92.4 µM. The text has this: National Center for Advancing Translational Sciences [NCATS] NIH Chemical Genomics Center [NCGC] U.S. Environmental Protection Agency [EPA] National Institutes of Environmental Health Sciences [NIEHS] National Toxicology Program [NTP] Assay overview: The constitutive androstane receptor (CAR) is a nuclear receptor which regulates multiple drug metabolizing enzymes (DMEs) and transporters. Activating CAR will generally increase the transcription and subsequent translation of CYP2B6 and CYP3A4. These two DMEs represent about 50% of the drug metabolizing potential in the body. […] Recently, there have also been studies performed indicating CARs role in energy metabolism and cancer therapy. Therefore, inducing CARs activity could have a potential effect on diabetes and cancer. Identifying environmental toxins and compounds which modulate CAR, through the use of the Tox21 10K compound collection, will be an important step in determining the toxicity and potential therapeutic effects these factors will have on the human body.
Assay Protocol Summary: A double-stable (hCAR and CYP2B6-2.2kb) transfected cell line, derived from human hepatoma (HepG2) cells, was utilized for the duration of the quantitative high-throughput screens. The HepG2-CYP2B6-hCAR cells suspended in DMEM culture medium supplemented with 10% FBS, 5 ug/mL blasticidin, 0.5 mg/mL geneticin, 100 U/mL penicillin and 100 ug/mL streptomycin were dispensed at 2500 cells/4 uL/well in 1536-well white solid bottom plates using a Multidrop Combi. After the assay plates were incubated at 37 C/5% CO2 for 4 hrs, 23 nL of compounds at 15 concentrations (from 5-48 columns) or positive control (from 1 to 4 columns) were transferred to the assay plates using a Pintool station. One uL of PK11195, was added using a Flying Reagent Dispenser to generate a final concentration of 0.75 uM PK11195 inside each well. After a 24 hr incubation period at 37 C/5% CO2, four uL of ONE-Glo reagent was added into the assay plates using a Flying Reagent Dispenser. After a 30 min incubation period at room temperature, the luminescence intensity in the assay plates was measured using a ViewLux plate reader.
As for `CCCCCCCCCCCBr`, the Potency result is “inactive”. On the same count and under the same terms, then `Cc1ccc2cccnc2c1`, with “inactive”. On the same count and under the same terms, then `CCCCCCCCCCCCCC(=O)OCC`, with “inactive”; and `CC(CN1CC(=O)NC(=O)C1)N1CC(=O)NC(=O)C1` (stereo not given), with “inactive”; and `CC1=C(O)C(=O)CO1`, with “inactive”. In the case of `CC(=O)Oc1ccc(C(C)=O)cc1`, the Potency entry is “inactive”. Still for that read-out and setting: then `CCOC(=O)CC(C(C)=O)C(C)=O`, with “inactive”; and `CCNC(=O)C(C)OC(=O)Nc1ccccc1` (stereo not given), with “inactive”.

As to `COc1cc(OC)cc(OC)c1`, the Potency result is “inactive”.

As for `CCOC(=O)COc1ccc2c(C)c(CCN(CC)CC)c(=O)oc2c1Cl`, the Potency entry is “inactive”. Regarding `CC(=O)O[C@@H]1CC2C3CCc4cc(OC(=O)c5ccccc5)ccc4C3CCC2(C)[C@H]1OC(C)=O` (stereo not given in full), the Potency entry was “inactive”. The same measure, in the same setting: then `COC(=O)N/N=C/c1c[n+]([O-])c2ccccc2[n+]1[O-]`, with “inactive”; and `Cc1ccc(OC(=O)CC(C)C)cc1`, with “inactive”. Same read-out and setting: then `O=C1c2ccccc2C(=O)N1CO`, with “inactive”; and `CCCc1ccc(O)c(OC)c1`, with “inactive”; and `c1coc(Cn2cccc2)c1`, with “inactive”. Still for that read-out and setting: then `CN(C)CCC[C@@]1(c2ccc(F)cc2)OCc2cc(C#N)ccc21`, with “inactive”; and `CN(C)c1cc(NC(=O)CNC(C)(C)C)c(O)c2c1C[C@H]1C[C@H]3[C@H](N(C)C)C(=O)C(C(N)=O)=C(O)[C@@]3(O)C(=O)C1=C2O`, with “inactive”. Turning to `CC(O)CCCCn1c(=O)c2c(ncn2C)n(C)c1=O` (stereo not given), the Potency result was “inactive”. As for `Cc1ccc(S(=O)(=O)NC(=O)NN2CC3CCCC3C2)cc1` (stereo not given), the Potency entry is “inactive”. Still for that read-out and setting: the same measure for `CCCCNCC`: “inactive”. `O=c1c(O)c(O)c1=O`: the Potency entry is “inactive”. Take `CC(C)CC(=O)N[C@H](C(=O)N[C@H](C(=O)N[C@@H](CC(C)C)[C@@H](O)CC(=O)N[C@@H](C)C(=O)N[C@@H](CC(C)C)[C@@H](O)CC(=O)O)C(C)C)C(C)C` (Isovaleryl-VV[Sta]A[Sta]-OH): the Potency result was “inactive”.

With `CCCc1ncc(C(=O)O)s1`, the Potency entry was “inactive”. Consider `CC(C)(C)C(=O)CCc1ccc(Cl)cc1`, for which the Potency entry was “inactive”. As to `CCCCN(CCCC)CCCCCCN(CCCC)CCCC`, the Potency result is “inactive”.

For the molecule `CC1(C)CC(N)CC(C)(C)N1`, the Potency entry was “inactive”.

Turning to `CCCOc1ccc(C(=O)OCCN(CC)CC)cc1N`, the Potency entry is “inactive”.

In the case of `NNC(=O)CCCCC(=O)NN`, the Potency result is “inactive”. On the same count and under the same terms, then `CCC(C)c1nccnc1OC` (stereo not given), with “inactive”; and `CCCCC(O)/C=C(C)/C=C/C=C/C(=O)N1CCCC1=O` (stereo not given), with “inactive”; and `O=C(O)COc1ccc2ccccc2c1`, with “inactive”.

For `CNC(C)=O`, the Potency entry is “inactive”. Still for that read-out and setting: the same measure for `C[n+]1ccccc1/C=N/O`: “inactive”. Turning to `O=Cc1ccc(C(=O)O)cc1`, the Potency result is “inactive”. As for `CCCCC(CC)CCC(CC(C)C)OS(=O)(=O)O` (stereo not given), the Potency result is “inactive”. Same read-out and setting: the same measure for `Cc1ccc2ccccc2n1`: “inactive”; for `CCOC(=O)CN1CCCC1=O`: “inactive”; for `CCCCS`: “inactive”. Consider `C[C@@H]1NC(=O)[C@@H](N)CNC(=O)[C@H](C2CCNC(N)=N2)NC(=O)/C(=C/NC(N)=O)NC(=O)[C@H](CNC(=O)C[C@@H](N)CCCN)NC1=O` (stereo not given in full), for which the activation was 4.38% [at 0.349 µM].
